Source: PubChem BioAssay (Tox21)
Records with an inconclusive call do not appear. Active and inactive are the calls of the source. Unless noted, calls come from the whole dose curve; as a rule, active = well fitted curve in the direction sought with a large enough effect in the repeat runs; inconclusive = weak or mixed curves; inactive = no such curve, though single readings can be large; an effect the other way counts as inactive or inconclusive.

Tests used:
[1] = qHTS assay for small molecule agonists of the p53 signaling pathway (AID 651631; calls by dose curve; note: nearly all actives have a fitted effect of over 15% in size)
Method in brief: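 HCT-116 p53RE-bla reporter line, 16 h compound treatment at 37 °C, then fluorescence after 2 h with B/G FRET substrate.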

[2] = qHTS assay for small molecules that induce genotoxicity in human embryonic kidney cells expressing luciferase-tagged ATAD5 (AID 651632); note: nearly all actives have a fitted effect of over 15% in size
Method in brief: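 HEK293T cells carrying luciferase-tagged ATAD5 were given compound or DMSO vehicle and incubated 16 hr at 37C, 5% CO2. Luciferase activity was read after 30 min at room temperature with Amplite; a rise signals genotoxic stress.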

[3] = qHTS assay for small molecule agonists of the p53 signaling pathway - cell viability (AID 651633; calls by dose curve;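 note: p53RE-bla HCT reporter cells with a stable beta-lactamase p53 reporter; series mostly up to about 83 µM; nearly all actives have a fitted effect of over 30% in size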)
Method in brief: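 Viability counter-read: CellTiter-Glo luminescence (30 min, room temperature) in the same p53RE-bla plates. These plates had been exposed to compounds for 16 h at 37 C.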

[4] = qHTS assay for small molecules that induce genotoxicity in human embryonic kidney cells expressing luciferase-tagged ATAD5 - cell viability (AID 651634; calls by dose curve; note: nearly all actives have a fitted effect of over 25% in size)
Method in brief: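 HEK293T cells carrying luciferase-tagged ATAD5, 2,000 cells/well, exposed to compound for 15.5 hr at 37C. Viability read as live-cell protease activity by CellTiter-Fluor fluorescence after 30 min at 37C.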

[5] = qHTS assay for small molecule disruptors of the mitochondrial membrane potential - cell viability (AID 720634; calls by dose curve;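 note: human HepG2 liver cancer cells; series mostly up to about 83 µM; nearly all actives have a fitted effect of over 20% in size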)
Method in brief: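 HepG2 cells, 2,000 per well, attached overnight, then treated 1 hr at 37 C, 5% CO2. Viability read as ATP by CellTiter-Glo luminescence after 30 min at room temperature. Read in the same wells as the m-MPI membrane-potential dye assay.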

[6] = qHTS assay for small molecule disruptors of the mitochondrial membrane potential (AID 720635)
Method in brief: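 Mitochondrial membrane potential tracked with Mito-MPS dye, red aggregates (ex 540/em 590 nm) against green monomers (ex 490/em 535 nm). Compound treatment 1 hr at 37C, dye 30 min in HepG2.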

[7] = qHTS assay to test for compound auto fluorescence at 590 nm (red) in HepG2 cells (AID 720674)
Method in brief: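 1 hr compound incubation on HepG2 cells, 37 C, 5% CO2; plate read ex 540 nm / em 590 nm; intensities reported as Rose Bengal sodium equivalents.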

[8] = qHTS assay to test for compound auto fluorescence at 535 nm (green) in HepG2 cells (AID 720675)
[9] = qHTS assay to test for compound auto fluorescence at 460 nm (blue) in HEK293 cells (AID 720678)
Method in brief: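 Blue read-out at excitation 405 nm and emission 460 nm follows overnight compound exposure of HEK293 cells at 37C in 5% CO2. Activity is given as auto fluorescence equivalency to triamterene.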

[10] = qHTS assay to test for compound auto fluorescence at 590 nm (red) in HEK293 cells (AID 720679)
Method in brief: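 Red channel, Ex/Em 540/590nm; signal expressed as equivalency to Rose Bengal sodium. HEK293, 2,000 cells/well, 10% dialyzed FBS; 23 nL compound pinned after 4-5 hr attachment; overnight 37C/5% CO2 before reading.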

Measured: Potency

CCc1ccc(CC)cc1
inactive: all assays above

COC(=O)c1ccc(C(=O)O)cc1
inactive: all assays above

CCCCCCCCCCCCCC(=O)OCC
inactive: all assays above

CCOC(=O)CC(C(C)=O)C(C)=O
inactive: all assays above

CCC(C)(C)C
not listed: [6]
inactive: all other assays above

Cc1ccc(O)c(C(=O)c2ccccc2)c1
not listed: [6]
inactive: all other assays above

CCCCCCCOC(C)=O
inactive: all assays above

CCc1ncc(C)[nH]1
not listed: [6]
inactive: all other assays above

CN1C(CCl)Nc2cc(Cl)c(S(N)(=O)=O)cc2S1(=O)=O (stereo not drawn)
not listed: [6]
inactive: all other assays above

CSC(=O)c1cccc2nnsc12
inactive: all assays above

COC(C)(C)CC(C)=O
not listed: [6]
inactive: all other assays above

COC(=O)/C=C(\C)CCC=C(C)C
inactive: all assays above

c1coc(Cn2cccc2)c1
inactive: all assays above

O=C1c2ccccc2C(=O)N1CO
not listed: [6]
inactive: all other assays above

C=CC(C)(CCC=C(C)C)OC(=O)C(C)C (stereo not drawn)
inactive: all assays above

CC12CCCC=C1C(=O)OC2=O (stereo not drawn)
not listed: [6]
inactive: all other assays above

Cc1cccc(N)n1
inactive: all assays above

CCCC(=O)OC
inactive: all assays above

CN1CCN(C(=O)C2CCCCC2)CC1
inactive: all assays above

CCCC(C)C(O)CC (stereo not drawn)
inactive: all assays above

CC(C)c1cc(C(C)C)cc(C(C)C)c1
inactive: all assays above

CCCCc1ccc(Cl)cc1
inactive: all assays above

CCCCN(CCCC)CCCCCCN(CCCC)CCCC
inactive: all assays above
